SMN2 splice up: enhancers of SMN2 splice variant expression; HEK293 SMN2-luciferase splicing reporter, luminescence, 30-36 h; Potency, µM (highest dose often 46.1 µM), inactives show at the top dose activity change, positive = activation, actives largely listed as activators; hit rate 2.8% among 210,000; AID 1458; further: % of control where 0% means no effect; nearly all actives have a fitted effect of over 55% in size
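qHTS luciferase splicing reporter: luminescence rises when SMN2 exon 7 is included in transfected HEK293 cells. Compound exposure lasted 30-36 h at 37C, with 4.5 mM final sodium butyrate as control, followed by a ONE-Glo read.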
NPC1 prom act: activates the NPC1 promoter; hit rate 2.4% among 320,000; Huh7 NPC1 promoter luciferase reporter, 24 h; AID 485313; Potency, µM (titrated, usually from 9.22 µM), without a hit: at the top dose activation, usual class: activators; further: % of control where 0% means no effect; nearly all actives have a fitted effect of over 60% in size
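Quantitative HTS used a cell-based reporter: Huh7 cells stably bearing the NPC1 promoter upstream of luciferase were treated with compounds for 24 h, and promoter activation was read as luminescence.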
FLuc modulator: firefly luciferase modulation, counter-screen for miR-21 project. purified FLuc, Km substrates, luminescence inhibition. Potency, µM (doses to about 57.5 µM), for the others: at the highest dose activity change, negative = inhibition, usual class: inhibitors. hit rate 6.9% among 360,000;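 further: plate controls were vehicle for no effect and reference inhibitor for full effect; nearly all actives have a fitted effect of over 55% in size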
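Purified P. pyralis luciferase, 10 nM final, with Km-level 10 uM D-luciferin and 10 uM ATP in 50 mM Tris acetate pH 7.5, 10 mM Mg acetate, 0.01% Tween-20, 0.05% BSA; 6-point qHTS titration about 60 µM downward; luminescence read.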
ELG1 repair inh: blocks ELG1-dependent DNA repair in HEK293T cells; HEK293T ELG1-luciferase reporter, luminescence, 16 h; DNA damage induced by 5-fluorouridine; Potency, µM (titrated, usually from 46.1 µM), inactives show top-dose activity change, negative = inhibition, hits mostly inhibitors; hit rate 2.3% among 330,000; further: on the % scale 0 is the no-effect control and ±100 the full control effect; nearly all actives have a fitted effect of over 55% in size
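Step one: seed 2,000 cells per well. Step two: pin-transfer compound or DMSO alongside 5-fluorouridine. Step three: incubate 16 hr, 37 °C, 5% CO2. Step four: add ONE-Glo, wait 30 min, read luminescence.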
Rab9 prom act: activates the Rab9 promoter; hit rate 2.8% among 320,000; Potency, µM (highest dose often 9.22 µM), inactives show top-dose activation, negative = inhibition, usual class: activators; Huh7 Rab9 promoter-luciferase reporter, luminescence, 24 h; further: % of control where 0% means no effect; nearly all actives have a fitted effect of over 60% in size
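Quantitative HTS format; Huh7 Rab9-luciferase reporter cells (1500/well) receive compound 2 h post-plating, incubate 24 h at 37 °C, then get luciferase reagent for 10 min before luminescence reading.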
ELG1 genotoxic: induces genotoxicity in HEK293T cells with luciferase-tagged ELG1; HEK293T ELG1-luciferase reporter, luminescence, 16 h; hit rate 1.3% among 330,000; Potency, µM (top dose mostly 46 µM), inactives show at the highest dose activity change, positive = activation, usual class: activators; AID 504466; further: % of control where 0% means no effect; nearly all actives have a fitted effect of over 60% in size
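HEK293T cells expressing luciferase-tagged ELG1 were treated with compound or DMSO for 16 hr at 37°C. Luciferase activity was then read after 30 min with ONE-Glo at room temperature; rising signal flags genetic stress.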
ELG1 FLuc counter: luciferase inhibition in cell-free luciferin readout for ELG1 hits. shares compounds with ELG1 repair inh. cell-free firefly luciferase luminescence counter-screen, ViewLux. Potency, µM (top dose mostly 46.1 µM), for the others: at the highest dose activity change, negative = inhibition, hits mostly inhibitors. hit rate 3% among 350; further: on the % scale 0 is the no-effect control and ±100 the full control effect
ELG1-Luc inh: inhibits ELG1-dependent DNA repair in HEK293T cells, confirmed | HEK293T ELG1-luciferase levels, luminescence; cells co-treated with 5-fluorouridine | shares compounds with ELG1 repair inh | Potency, µM (highest dose often 46.1 µM), for the others: at the highest dose activity change, negative = inhibition, most hits filed as inhibitors | hit rate 68% among 670; further: on the % scale 0 is the no-effect control and ±100 the full control effect; nearly all actives have a fitted effect of over 55% in size
ELG1-Luc MMS: MMS-stimulated human ELG1 repair inhibition, confirmed; shares compounds with ELG1 repair inh; HEK293T luciferase-tagged ELG1 level, MMS stimulated; Potency, µM (top dose mostly 46.1 µM), inactives show at the top dose activity change, negative = inhibition, usual class: inhibitors; hit rate 53% among 670; AID 624249; further: on the % scale 0 is the no-effect control and ±100 the full control effect; nearly all actives have a fitted effect of over 60% in size
ELG1 5-FU: confirmation of ELG1 repair inhibitors: viability with 5FU. shares compounds with ELG1 repair inh. cell viability with 5-FU, ELG1-dependent repair. Potency, µM (doses to about 46.1 µM), for the others: top-dose activity change, negative = viability loss, actives largely listed as cytotoxic. 670 tested, under 10 active;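 further: ELG1-luc HEK293T cells cotreated with 5-fluorouridine at 10 µM final; viability measured 16 h after compound addition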
ELG1 MMS viab: confirmation of ELG1 repair inhibitors: viability with MMS; AID 624251; hit rate 33% among 670; Potency, µM (highest dose often 46.1 µM), without a hit: at the top dose activity change, negative = viability loss, hits mostly cytotoxic; Cell viability with MMS, ELG1-dependent DNA repair; shares compounds with ELG1 repair inh;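 further: ELG1-luc HEK293T cells co-treated with 10 µM MMS; viability read 16 h after compound addition; on the % scale 0 is the no-effect control and ±100 the full control effect; nearly all actives have a fitted effect of over 60% in size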
Cell viab unstim: affects unstimulated cell viability, ELG1 hit counter-screen; Potency, µM (highest dose often 45.9 µM), without a hit: at the highest dose activity change, negative = loss of viability, most hits filed as cytotoxic; shares compounds with ELG1 repair inh; AID 624252; cell viability counter-screen, unstimulated, luminescence; hit rate 8% among 900;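 further: compound exposure lasted 16 hours before reading; on the % scale 0 is the no-effect control and ±100 the full control effect; nearly all actives have a fitted effect of over 55% in size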
FLuc biochem: inhibits purified firefly luciferase, counter-screen for ELG1 hits; Potency, µM (titrated, usually from 57.5 µM), without a hit: at the highest dose activity, negative = inhibition, hits mostly inhibitors; shares compounds with ELG1 repair inh; purified firefly luciferase, luminescence counter-screen; hit rate 10% among 350; AID 624253; further: on the % scale 0 is the no-effect control and ±100 the full control effect
* = called active by the depositor; ? = inconclusive; . = not tested or not shown. Compounds with a hit are over-represented: about 9.3% of the library has one in this group of screens. The call rests on the fitted dose curve; in most records, active means well fitted curve in the direction sought with a large enough effect; inconclusive means small, poorly fitted or top-dose-only effect, or another doubt; inactive means no such curve, though single readings can be large; an effect the other way counts as inactive or inconclusive. Potency means the concentration at half of the fitted maximal effect.

SMILES | SMN2 splice up | NPC1 prom act | FLuc modulator | ELG1 repair inh | Rab9 prom act | ELG1 genotoxic | ELG1 FLuc counter | ELG1-Luc inh | ELG1-Luc MMS | ELG1 5-FU | ELG1 MMS viab | Cell viab unstim | FLuc biochem
COC(=O)c1sccc1NC(=O)CSc1ccccc1N | 12% | 0% | -6% | -7% | 2% | 9% | . | . | . | . | . | . | .
COc1ccc(C(CNC(=O)CCNC(=O)c2ccccc2OC)N2CCCC2)cc1 (stereo unspecified) | . | -3% | 0% | ? | -4% | 2% | . | . | . | . | . | . | .
COc1ccc(-c2cc(C(F)F)n3ncc(C(=O)Nc4cccc(S(=O)(=O)N5CCOCC5)c4)c3n2)cc1 | -1% | -14% | 1% | 3.7µM* | -9% | -3% | . | ? | 22% | 12% | -5% | -13% | .
CC(=O)c1cccc(OCC(=O)c2cc(C)n(-c3cc(C)on3)c2C)c1 | -47% | -2% | ? | ? | -7% | -7% | . | . | . | . | . | . | .
COc1ccc(NC(=O)c2ccc3c(c2)N(C)CCS3)cc1 | . | 2µM* | 3.4µM* | ? | 4µM* | ? | . | . | . | . | . | . | .
CC(=O)c1cc2c(cc1NC(=O)CSc1nc3ccccc3o1)OCO2 | ? | 20% | 0% | ? | ? | 10µM* | 67% | . | . | . | . | 10% | 4%
CN(CC(=O)Nc1ccc(OC(F)(F)F)cc1)C(=O)Cc1ccc2c(c1)CCC2 | . | 2% | . | -8% | 2% | -3% | . | . | . | . | . | . | .
COc1cc2nc(N(CCCN(C)C)C(=O)c3ccc(S(=O)(=O)N4CCc5ccccc54)cc3)sc2cc1OC | . | -3% | 1% | ? | -3% | 12% | . | . | . | . | . | . | .
CSc1sc(-c2ccnc(SCCS(C)(=O)=O)n2)c(-c2ccccc2)c1C#N | . | -2% | 1% | 4.6µM* | -7% | -6% | . | 3.1µM* | 0.56µM* | 1% | 0.63µM* | ? | .
C(=C\c1nc2ccccc2s1)/c1ccc2c(c1)OCO2 | . | . | . | . | . | . | 20µM* | . | . | . | . | -17% | 0.18µM*

Source: PubChem
